# From PubChem
# Only some compounds are listed: those with a hit (about 7.5% of all), similar ones and a draw of the others.
# TSHR antag = antagonists of human thyroid stimulating hormone receptor; P16473; TSHR-expressing cells, TSH-stimulated cAMP HTRF, 2 h; stronger effect = lower value; activity change, negative = inhibition, % at 11.5 µM; hit rate 0.2% among 330,000;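 active = activity change below a set negative limit, meaning inhibition stronger than a set level, cut at about -70% in these data; inconclusive = activity change between two set negative limits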
#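 Competitive HTRF cAMP read-out (cryptate anti-cAMP antibody, cAMP-d2; 30 min, room temperature) in freshly harvested TSHR cells. Compounds added before TSH at EC80 (4nM final), followed by 2 hours' incubation at 37 deg C.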
# VP16 counter = inhibits Gal4-VP16 luciferase reporter, ROR gamma counter-screen. Drosophila S2 Gal4-VP16 UAS-luciferase, luminescence, 20 h. Potency, µM (series often up to 53.6 µM), usual class: inhibitors. hit rate 3.5% among 310,000. AID 2546;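 also: Gal4-VP16 expression switched on by copper sulfate through the metallothionein promoter; nearly all actives have a fitted effect of over 50% in size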
# B2AR arrestin = recruits beta-arrestin to the human beta2-adrenergic receptor; P07550; beta-arrestin recruitment to beta2AR, cell-based reporter; Potency, µM (highest dose often 46.1 µM), actives largely listed as activators; hit rate 0.02% among 330,000; also: nearly all actives have a fitted effect of over 65% in size
# Target sequence (P07550 whole entry, looked up): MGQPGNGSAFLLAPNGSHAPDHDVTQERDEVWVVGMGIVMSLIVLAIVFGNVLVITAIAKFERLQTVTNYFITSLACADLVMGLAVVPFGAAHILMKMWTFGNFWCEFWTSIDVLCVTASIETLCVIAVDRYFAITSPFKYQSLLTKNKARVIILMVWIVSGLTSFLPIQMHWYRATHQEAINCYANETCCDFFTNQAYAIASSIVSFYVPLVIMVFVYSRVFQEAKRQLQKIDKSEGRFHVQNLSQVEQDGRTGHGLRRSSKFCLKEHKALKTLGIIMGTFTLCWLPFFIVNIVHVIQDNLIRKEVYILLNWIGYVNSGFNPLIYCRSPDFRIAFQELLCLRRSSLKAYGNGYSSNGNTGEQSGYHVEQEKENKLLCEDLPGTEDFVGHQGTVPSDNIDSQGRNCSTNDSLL
# RORg inh = ROR gamma (mouse) transcription inhibition; P51450; Drosophila S2 Gal4-RORgamma UAS-luciferase reporter, 20 h; Potency, µM (doses to about 53.6 µM), hits mostly inhibitors; hit rate 5.4% among 310,000; AID 2551; also: nearly all actives have a fitted effect of over 60% in size
#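 ROR gamma transcriptional activity was tracked as Gal4-UAS luciferase output in stably transfected Drosophila Schneider cells, with compound added 1 hr before 700 uM copper sulfate induction and a 20 hr ambient-temperature incubation.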
# ELG1 DNA repair = inhibitors of ELG1-dependent DNA repair in HEK293T cells; HEK293T ELG1-luciferase reporter, luminescence, 16 h; DNA damage induced by 5-fluorouridine; Potency, µM (highest dose often 46.1 µM), most hits filed as inhibitors; hit rate 2.3% among 330,000; also: nearly all actives have a fitted effect of over 55% in size
#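 DMSO vehicle served as the neutral condition. Each well held 2,000 cells given 5-fluorouridine plus compound; after 16 hr at 37 °C/5% CO2, ONE-Glo was added and luciferase measured 30 min later.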
# Numbers stand for hits; - = inactive; ? = inconclusive; . = no result given; [ ] = dose if it differs, or a comment. Unless noted, calls follow the shape of the dose curve; as a rule, active = well fitted curve in the direction sought with a large enough effect; inconclusive = small, poorly fitted or top-dose-only effect, or another doubt; inactive = no such curve, though single readings can be large; an effect the other way counts as inactive or inconclusive.
SMILES,TSHR antag,VP16 counter,B2AR arrestin,RORg inh,ELG1 DNA repair
CCc1ccccc1Nc1nn2c(=O)c3ccc(C(=O)NCCCOC(C)C)cc3nc2s1,-,.,-,.,.
Cc1c(-c2ccccc2)oc2c(C(=O)OCC(=O)Nc3ccc(F)cc3)cccc2c1=O,-,?,-,-,10µM
COc1ccc(C2SCC(=O)N2CCc2ccc(OC)c(OC)c2)cc1 (stereo not given),-,2.8µM,-,?,18µM
CCC(CC)(CC(=O)Nc1cccc(/C=C/c2nc(C3CCC3)cs2)c1)C(=O)O,.,?,.,-,.
Cc1[nH]n(-c2ccccc2)c(=O)c1/C=N/N(c1ccccc1)c1ccccc1,-,?,-,5.6µM,?
COc1ccc(/C=C/C(=O)NC(=S)N2CCN(c3ccccc3OC)CC2)cc1,-,-,-,-,?
O=C(N/N=C/c1ccoc1)c1ccccc1O,-,17.8µM,-,10µM,-
Cc1cc(Cl)ccc1NC(=S)NCc1ccccc1Cl,-,4µM,-,5µM,-
COc1cccc(OC)c1C(=O)Nc1ccc2c(c1)N(S(=O)(=O)c1cccs1)CCC2,-112,-,-,-,-
CCCCCCCCNC(=O)/C(C#N)=C/c1ccccc1[N+](=O)[O-],-,7.94µM,-,3.16µM,-
COc1ccc(C(=O)COC(=O)CCNS(=O)(=O)c2ccccc2)c(OC)c1,-,.,-,.,-
O=Nc1ccc(NOC(=O)c2ccc(Br)cc2)cc1,-,-,-,-,-
CCCCCC1CCC(c2n[nH]c(=S)n2C)CC1 (stereo not given),-,4µM,4µM,?,?
CCOC(=O)N1CCN(C(=O)c2cn(C)c(=O)c3c2c2ccccc2n3C)CC1,-,-,-,-,?
CCS(=O)(=O)N1Cc2ccccc2CC1C(=O)Nc1nc2ccc(C)cc2s1 (stereo not given),-,?,-,1.3µM,-
COc1ccc(/C=C/c2noc(-c3ccccc3O)n2)cc1,-,?,-,?,?
COc1ccc(CNC(=O)Nc2cccc(C)c2)cc1,-,?,-,-,?
O=C(CCCN1C(=O)/C(=C/c2ccccc2Cl)SC1=S)N1CCCC1,-,-,-,8.91µM,?
Cc1ccsc1/C=N/NC(=O)CSCc1ccc(Cl)cc1,-,10µM,-,11µM,-
CC1=CC2=NC(=O)/C(=C\c3cccn3CCOc3cccc(C)c3)C(=N)N2O1,-,?,-,16µM,23µM
O=C(NN=C1CCN(Cc2ccccc2)CC1)c1ccccc1O,-,?,-,10µM,-
CCn1c(O)c(/C=N/N=C/c2ccccc2)c2ccc(C3=NNC(=O)CC3)cc21,-,-,-,-,25.9µM
Cc1cc(-c2n[nH]c(=S)n2/N=C/c2cccs2)n[nH]1,-,?,-,-,?
CCOc1cc(NC(=S)NCC2CCCO2)c(OCC)cc1NC(=O)c1cccc(C)c1 (stereo not given),-,11.2µM,-,4.47µM,?
CC1OC(n2cc(F)c(=O)[nH]c2=O)C(O)C1O (stereo not given),.,-,.,-,.
SMILES,TSHR antag,VP16 counter,B2AR arrestin,RORg inh,ELG1 DNA repair
O=C(CC1C(=O)NCCN1Cc1ccccn1)NCCc1ccccc1F (stereo not given),-,-,-,-,-
O=C(/C=C/Nc1ccc(Br)cc1F)c1ccco1,-,7.94µM,-,7.08µM,?
Cc1scc(C(=O)N/N=C/c2ccc([N+](=O)[O-])o2)c1C,-,7.1µM,-,4µM,-
O=[N+]([O-])c1cccc(C(F)(F)F)c1,.,-,.,-,.
CN1CCN(C2=Cc3ccccc3Sc3cc(F)c(F)cc32)CC1,-,7.94µM,-,7.94µM,-
CC(C)n1ncc2c(C(=O)Nc3cccc(S(=O)(=O)N(C)C)c3)cc(C3CC3)nc21,-,.,-,.,21µM
c1ncc(-c2ccc3c(c2)OCO3)c(NCCc2cnc[nH]2)n1,.,-,.,-,.
COc1cc(-c2nc(-c3cccnc3)no2)cc(OC)c1OC,-,-,-,-,23µM
CN(CC(O)CON=C1c2ccccc2-c2ccccc21)S(=O)(=O)c1ccc(Br)cc1 (stereo not given),-,?,-,-,21µM
Cc1ccc(N2C(=O)c3cccc4c([N+](=O)[O-])ccc(c34)C2=O)c2cccnc12,-,-,-,-,-
CCOc1ccc(-n2c(COc3ccc(C)cc3)nnc2SCC(N)=O)cc1,-,-,-,-,-
Cc1cccc(C)c1NC(=S)NCc1ccccc1,-,-,-,-,-
CCCn1c(-c2ccc(F)cc2)nc2c(NCCCCN(CC)CC)nc(C)nc21,.,-,.,-,.
C=CCN(CC=C)S(=O)(=O)c1ccc(NC(=S)NC(=O)/C=C/c2ccc(C)cc2)cc1,.,?,.,10µM,.
CNC(=S)Nc1cc(OC)ccc1OC,-,?,-,11µM,-
S=c1[nH]nc(-c2ccccc2)n1/N=C/c1cccc(Br)c1,-,7.08µM,-,7.08µM,-
CC(C)CO/N=C1/C[C@@H](O)[C@@H](O)[C@@H]2[C@@H]3C(=O)N(Cc4ccc5c(c4)OCO5)C(=O)[C@H]3CC[C@@H]12,.,-[10 µM],.,-[10 µM],.
CCOc1cc(N2CCOCC2)c(OCC)cc1NCC(=O)N1CCN(Cc2ccccc2)CC1,-,?,-,-,8.2µM
O=c1c([N+](=O)[O-])cccn1Cc1cccc(Br)c1,-,-,-,-,-
N#Cc1ccc(CN2CC3(CCN(C(=O)c4cnccn4)CC3)C2)cc1,.,-,.,-,.
CCOC(=O)C1CCCN(C(c2ccccn2)c2c(C)[nH]c3ccccc23)C1 (stereo not given),-,-,-,12.6µM,-
Cc1cc(Cl)cc(Cl)c1OCC(=O)NCc1ccco1,-,?,-,?,-
Cc1noc(C)c1-c1ccc2ncnc(NCc3ccc(Br)cc3)c2c1,.,11.2µM,.,11.2µM,.
CCCCCC(=O)NC(=S)Nc1ccc(N2CCOCC2)cc1,-,2.2µM,-,1.3µM,-
CCCCN(CCCC)CCNC(=O)CSCc1ccc(C)cc1,-,-,-,-,-
SMILES,TSHR antag,VP16 counter,B2AR arrestin,RORg inh,ELG1 DNA repair
CCOC(=O)c1cc(-c2ccccc2)sc1NC(=O)C(C)N1C(=O)NC(C)(c2ccc(Cl)cc2)C1=O (stereo not given),-,-,-,-,26µM
Cc1cc(NC(=O)c2ccc(S(=O)(=O)N(C)CC3CCCO3)cc2)no1 (stereo not given),-,-,-,?,-
Cc1cccc(N=[N+]([O-])c2cccc(C)n2)n1,-,.,-,.,?
O=C(Nc1ccc(N2CCN(C(=O)c3ccccc3F)CC2)cc1)c1cncc(Br)c1,-,-,-,-,3.66µM
Cc1ccc(C(=O)ONc2ccc(N=NC(=O)c3ccccc3O)cc2)cc1,-,18µM,-,-,?
CCOC(=O)C1CCCN(C(=S)Nc2ccc(Nc3ccccc3)cc2)C1 (stereo not given),-,-,-,?,?
